The values that follow come from PubChem BioAssay.

Structures are written as SMILES. Activity calls are given as the source filed them.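 The calls were made as follows, unless noted: active = inhibition of the reporter signal at or above 50%; inactive = inhibition below 50%.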

Assay [1] in a line: inhibitors of TNFa-induced NFkB p65 translocation, primary screen, imaging, HUVEC, MLSMR starter and 10KST1 sets (AID 438;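 active = inhibition above 20% together with a positive visual image hit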;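 also: compound added about 3h40 before a 20 min TNFalpha stimulation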;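 as to inhibition: signal is the nuclear over cytoplasmic p65 intensity ratio per well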). As to conditions: HUVEC TNFa-induced p65 nuclear translocation; cell count: measured here: nuclei count (cytotoxicity indicator), at 2.08 µM; inhibition: at 2 µM, stronger effect = higher value, 0% TNFa-plus-vehicle, 100% no-TNFa wells.
Assay [2] is described as follows: inhibitors of mutant huntingtin aggregation, primary screen, imaging, exon1htt(103Q)mCFP cells, high-content imaging (AID 483;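 active = visual image review flags a hit and inhibition of aggregation exceeds 20%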;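 also: compound exposure lasted 3 days before fixation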;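 as to nuclei count: percent of the per-plate median nuclei count of sample wells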). To be noted: exon1htt(103Q)mCFP cell line, aggregate imaging, at 2 µM; inhibition of aggregation: stronger effect = higher value; nuclei count: measured here: cell count, toxicity.
The nature of assay [3]: inhibitors of E-selectin induction by TNFa, primary screen, imaging, HUVEC, immunofluorescence, MLSMR starter and 10KST1 sets (AID 487;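 active = visually confirmed hit in the image check and inhibition above 20%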;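 as to inhibition: signal is fraction of cell area covered by stained E-selectin grains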;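 as to nuclei count: 100% = median nuclei count of all wells on the same plate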). To be noted: HUVEC TNFalpha-induced E-selectin immunofluorescence imaging, at 2 µM; inhibition: stronger effect = higher value; nuclei count: measured here: cell number, toxicity.
The target in assay [4] is Voltage-gated potassium channel subunit beta-2 (Rattus norvegicus) (UniProt P62483). Kind of assay: KvBeta enzyme negative modulators, primary screen, biochemical, NADPH fluorescence (AID 622;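 active = fluorescence slope higher than the sample average by over 3 SD, cut at about -0.22 in these data, passing the limit was not always enough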;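 also: slope of raw intensity against log time taken from 70 to 1610 s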). As to conditions: recombinant KvBeta, 4-cyanobenzaldehyde reduction, at 10 µM, stronger effect = higher value.
Assay [5] has the same target. Kind of assay: KvBeta positive modulators, primary screen, biochemical, NADPH fluorescence (AID 623;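 active = NADPH fluorescence slope more negative than the mean of all samples by about 3 SD, 99.7% confidence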;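 also: fluorescence intensity change per second fitted from 20 to 320 s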). To be noted: Recombinant KvBeta, NADPH fluorescence decrease slope, 10 min; at 10 µM; stronger effect = lower value.
Assay [6] addresses Alpha-2C adrenergic receptor (Homo sapiens) (UniProt P18825). Kind of assay: modulators of alpha2C/GIRK thallium flux, primary screen, cell-based, HEK293 alpha2C/GIRK1/2 (AID 624;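 active = fluorescence slope after compound addition differing from the mean of all screened samples at 99.7% confidence, in either direction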;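 also: slope of fluorescence ratio to pre-addition baseline per second over 15 to 24 s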). To be noted: thallium flux BTC fluorescence, at 10 µM, actives lie on both sides.
Assay [7] is described as follows: inhibitors of Sendai virus-induced IRF3 signaling, primary screen, TLR/RLR signaling modifier project, cell-based, Sendai virus stimulus, luciferase, 10K MLSCN set (AID 602276;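 active = inhibition at or above 50% at 10 µM; inactive = inhibition below 50%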;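 also: firefly luciferase from ISG56 promoter only with Renilla not read in this screen; 0% = Sendai virus plus DMSO and 100% = medium plus DMSO without virus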). As to conditions: HEK293 RL24 IRF3 luciferase reporter, at 10 µM, stronger effect = higher value. Background: Reporter assays use an easily measured gene product as a stand-in for the process of interest.

Assay [8] in a line: inhibitors of poly I:C-induced TLR3 signaling, primary screen, cell-based, poly I:C stimulus, luciferase, 10K MLSCN set (AID 602277). To be noted: HEK293-TLR3 RL24 IRF3 luciferase reporter, at 10 µM, stronger effect = higher value.

As usually defined, the inhibition is the drop in the measured response relative to a control, in per cent.

Alpha-2C adrenergic receptor (Homo sapiens), sequence (P18825 whole entry, looked up): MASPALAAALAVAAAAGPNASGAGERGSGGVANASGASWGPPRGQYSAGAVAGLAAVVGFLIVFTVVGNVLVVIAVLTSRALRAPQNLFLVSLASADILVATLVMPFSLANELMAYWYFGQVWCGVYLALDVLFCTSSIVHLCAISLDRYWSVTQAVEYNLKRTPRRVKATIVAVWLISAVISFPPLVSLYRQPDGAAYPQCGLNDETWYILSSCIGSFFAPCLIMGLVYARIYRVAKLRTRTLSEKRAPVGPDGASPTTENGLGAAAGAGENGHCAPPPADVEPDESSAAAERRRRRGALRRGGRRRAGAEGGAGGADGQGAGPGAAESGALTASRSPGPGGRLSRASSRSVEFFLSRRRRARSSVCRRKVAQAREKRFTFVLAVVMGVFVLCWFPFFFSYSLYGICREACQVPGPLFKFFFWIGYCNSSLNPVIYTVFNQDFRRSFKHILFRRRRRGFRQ
Voltage-gated potassium channel subunit beta-2 (Rattus norvegicus), sequence (P62483 whole entry, looked up): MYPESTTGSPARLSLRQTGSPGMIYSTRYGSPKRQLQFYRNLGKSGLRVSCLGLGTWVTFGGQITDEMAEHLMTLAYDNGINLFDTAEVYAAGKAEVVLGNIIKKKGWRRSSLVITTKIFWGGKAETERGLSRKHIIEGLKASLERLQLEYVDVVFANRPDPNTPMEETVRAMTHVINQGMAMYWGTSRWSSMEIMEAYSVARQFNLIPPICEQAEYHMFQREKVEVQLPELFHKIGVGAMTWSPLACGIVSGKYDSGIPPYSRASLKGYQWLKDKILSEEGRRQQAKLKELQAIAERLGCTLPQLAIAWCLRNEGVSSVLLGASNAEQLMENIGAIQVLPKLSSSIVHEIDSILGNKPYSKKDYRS

`COc1ccc(S(=O)(=O)N2CCCC(C(=O)N3CCCCCC3)C2)cc1` (stereo not drawn): the cell count in assay [1] stood at 404. Moreover, the inhibition in assay [1] is -5.2% (inactive); in assay [3], -8.6% (inactive); in assay [7], 12% (inactive); in assay [8], 10.4% (inactive). For the same compound, the inhibition of aggregation in assay [2] is -0.4% (inactive). Besides, the nuclei count was found to be 106% in assay [2] and 105% in assay [3]. The fluorescence slope in assay [4] was -0.403 (inactive). In addition, the NADPH fluorescence slope in assay [5] is -5e-05 (inactive). Further, the slope in assay [6] was 0.00316 (inactive).
Consider `COc1ccc(-n2c(=O)c3c4c(sc3n3cnnc23)CC(C)CC4)cc1` (stereo not drawn), for which the cell count in assay [1] came to 370. The inhibition in assay [1] is 0.2% (inactive); in assay [3] it was -108% (inactive); in assay [7], 23.9% (inactive); in assay [8], 2.31% (inactive). Further, the inhibition of aggregation in assay [2] was -5.1% (inactive). For the same compound, the nuclei count was found to be 80.3% in assay [2] and 116% in assay [3]. Further, the fluorescence slope in assay [4] is -0.46 (inactive). The NADPH fluorescence slope in assay [5] was -4.9e-05 (inactive). For the same compound, the slope in assay [6] is 0.00768 (inactive).
As for `O=C(O)c1cccc(NC(=O)C23CC4CC(C2)CC(n2cnc(Cl)n2)(C4)C3)c1`, the cell count in assay [1] was 571. The inhibition in assay [1] is -24.4% (inactive); in assay [3], -14.3% (inactive); in assay [7] it was 9.34% (inactive); in assay [8] it was 17.3% (inactive). Moreover, in assay [2], the inhibition of aggregation was -15.8% (inactive). For the same compound, the nuclei count was found to be 108% in assay [2] and 115% in assay [3]. In addition, the fluorescence slope in assay [4] is -0.506 (inactive). Further, in assay [5], the NADPH fluorescence slope was -1.2e-05 (inactive). In addition, in assay [6], the slope was 0.00606 (inactive).
`COc1ccc(-c2noc(CCN3C(=O)c4ccccc4C3=O)n2)cc1OC`: the cell count in assay [1] is 555. Also, the inhibition was 7.6% (inactive) in assay [1], 28.6% (inactive) in assay [3], -0.74% (inactive) in assay [7] and 26.4% (inactive) in assay [8]. In addition, the inhibition of aggregation in assay [2] is -3.7% (inactive). The nuclei count in assay [2] amounted to 108%; in assay [3] it was 104%. The fluorescence slope in assay [4] was -0.497 (inactive). The NADPH fluorescence slope in assay [5] is -2.8e-05 (inactive). Also, the slope in assay [6] is 0.00665 (inactive).
For `C=CCSC1=C(C#N)C(c2ccccc2Cl)CC(=O)N1` (stereo not drawn), the cell count in assay [1] was determined as 407. Also, the inhibition was -6.5% (inactive) in assay [1], -59% (inactive) in assay [3], 25.7% (inactive) in assay [7] and 14.1% (inactive) in assay [8]. For the same compound, the inhibition of aggregation in assay [2] is 28.2% (inactive). Also, the nuclei count was 74.3% in assay [2] and 171% in assay [3]. Further, the fluorescence slope in assay [4] is -0.561 (inactive). Further, the NADPH fluorescence slope in assay [5] was 5.8e-06 (inactive). Besides, the slope in assay [6] was 0.0048 (inactive).
In the case of `CSc1oc(-c2ccccc2)nc1S(=O)(=O)c1ccc(F)cc1`, the cell count in assay [1] was 417. The inhibition in assay [1] is 8.3% (inactive); in assay [3], -45.5% (inactive); in assay [7], 16.4% (inactive); in assay [8], 22.3% (inactive). In addition, in assay [2], the inhibition of aggregation was 1% (inactive). The nuclei count in assay [2] is 101%; in assay [3], 107%. Further, the fluorescence slope in assay [4] was -0.481 (inactive). Besides, the NADPH fluorescence slope in assay [5] was -3.1e-05 (inactive). For the same compound, the slope in assay [6] is 0.00494 (inactive).
In the case of `C/C=C(\C)c1nnc(NC(=O)OCC)s1`, in assay [1], the cell count was 743. The inhibition in assay [1] was -5% (inactive); in assay [3] it was -52% (inactive); in assay [7], -36.1% (inactive); in assay [8], -51.1% (inactive). The inhibition of aggregation in assay [2] is -16% (inactive). The nuclei count in assay [2] was 115%; in assay [3] it was 110%. Moreover, the fluorescence slope in assay [4] is -0.342 (inactive). Besides, the NADPH fluorescence slope in assay [5] was -5.8e-05 (inactive). Further, the slope in assay [6] is 0.00534 (inactive).
With `CCCOc1ccc(S(=O)(=O)NCCCN2CCOCC2)c2ccccc12`, the cell count in assay [1] is 402. Further, the inhibition in assay [1] is 5.8% (inactive); in assay [3], -43.1% (inactive); in assay [7], 16% (inactive); in assay [8] it was 13.7% (inactive). Further, the inhibition of aggregation in assay [2] is -33.7% (inactive). The nuclei count amounted to 106% in assay [2] and 118% in assay [3]. The fluorescence slope in assay [4] is -0.418 (inactive). For the same compound, the NADPH fluorescence slope in assay [5] is -4.8e-05 (inactive). In addition, the slope in assay [6] was 0.00402 (inactive).
For `O=C(O)C1CC=CCC1C(=O)NCc1ccccc1` (stereo not drawn), the cell count in assay [1] is 625. Further, the inhibition in assay [1] is 6% (inactive); in assay [3], -28.4% (inactive); in assay [7] it was 10% (inactive); in assay [8] it was 11.4% (inactive). The inhibition of aggregation in assay [2] is -11% (inactive). For the same compound, the nuclei count in assay [2] and in assay [3] was 107% in each case. For the same compound, the fluorescence slope in assay [4] was -0.41 (inactive). In addition, the NADPH fluorescence slope in assay [5] was 3.8e-06 (inactive). In addition, the slope in assay [6] was 0.00502 (inactive).
As for `COc1ccc(OC)c(NC(=O)CCNS(=O)(=O)c2cccs2)c1`, the cell count in assay [1] stood at 662. In addition, the inhibition in assay [1] is 7.1% (inactive); in assay [3] it was -74.4% (inactive); in assay [7] it was 14.1% (inactive); in assay [8], 24.2% (inactive). For the same compound, the inhibition of aggregation in assay [2] was 5.1% (inactive). Further, the results for the nuclei count in assay [2] and in assay [3] were 81.4% and 91.1%, respectively. The fluorescence slope in assay [4] was -0.533 (inactive). Also, the NADPH fluorescence slope in assay [5] was 3.3e-05 (inactive). In addition, in assay [6], the slope is 0.00666 (inactive).
`CCOC(=O)c1cc2c(=O)n3ccccc3nc2n(CCCOC)c1=NC(C)=O`: in assay [1], the cell count was 657. For the same compound, the inhibition in assay [1] was 11.2% (inactive); in assay [3] it was -33.6% (inactive); in assay [7], 1.75% (inactive); in assay [8], 9.93% (inactive). In assay [2], the inhibition of aggregation is 21.5% (inactive). The nuclei count was 94.4% in assay [2] and 82.5% in assay [3]. In addition, the fluorescence slope in assay [4] was -0.133 (active). Also, the NADPH fluorescence slope in assay [5] was 1.2e-05 (inactive). In assay [6], the slope was 0.00482 (inactive).
On to `CCCCc1noc2c1/C(=N\O)CC(c1ccccc1)C2` (stereo not drawn), for which the cell count in assay [1] stood at 365. For the same compound, the inhibition in assay [1] is 2% (inactive); in assay [3], -65.5% (inactive); in assay [7] it was -46.5% (inactive); in assay [8], -152% (inactive). Further, the inhibition of aggregation in assay [2] is 11.5% (inactive). Besides, the nuclei count in assay [2] came to 106%; in assay [3], 94.1%. For the same compound, the fluorescence slope in assay [4] was -0.446 (inactive). Further, in assay [5], the NADPH fluorescence slope was -5.9e-05 (inactive). The slope in assay [6] is 0.0073 (inactive).
In the case of `Cc1ccc(C)c(/C(O)=C2\C(=O)C(=O)N(CCCN3CCOCC3)C2c2cccnc2)c1` (stereo not drawn), the cell count in assay [1] is 529. Besides, the inhibition in assay [1] is 5.5% (inactive); in assay [3] it was -280% (inactive); in assay [7], 9.67% (inactive); in assay [8], 21.1% (inactive). Moreover, the inhibition of aggregation in assay [2] was -1.6% (inactive). In addition, the nuclei count in assay [2] turned out to be 109%; in assay [3], 127%. Also, the fluorescence slope in assay [4] was -0.339 (inactive). The NADPH fluorescence slope in assay [5] was -2.4e-06 (inactive). Besides, the slope in assay [6] is 0.00619 (inactive).
